Only some compounds are listed: those with a hit (about 11% of all), similar ones and a draw of the others.
VDR inh: Inhibitors of the vitamin D receptor (VDR): qHTS | Vitamin D3 receptor (Homo sapiens), P11473 | VDR-SRC2-3 peptide fluorescence polarization, 2 h | Potency, µM, most hits filed as inhibitors | 400,000 tested, 0.93% active
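Reagent solutions, kept cold and dark, are dispensed first; compounds are then pinned in at 23 nl, plates briefly spun, and incubated 2 h at ambient temperature. Inhibition of VDR–SRC2-3 peptide binding is read by fluorescence polarization.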
BAZ2B block: qHTS Assay for Inhibitors of BAZ2B. AlphaScreen BAZ2B-H3K14Ac peptide displacement. 360,000 tested, 4.4% active. Bromodomain adjacent to zinc finger domain protein 2B (Homo sapiens), Q9UIF8. AID 504333, 2011. Potency, µM (top dose mostly 114 µM), actives largely listed as inhibitors; note: nearly all actives have a fitted effect of over 60% in size
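Multi-concentration screen (max 110 uM) measuring displacement of acetylated histone H3 peptide from BAZ2B by AlphaScreen, using 50 nM protein, 50 nM peptide and 10 ug/mL streptavidin donor plus Ni-chelate acceptor beads.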
PLK1 PBD block: qHTS for Inhibitors of PLK1-PDB (polo-like kinase 1 - polo-box domain): Primary Screen | Plk1 PBD binding of FITC phosphopeptide, fluorescence polarization | AID 720504, 2013 | Serine/threonine-protein kinase PLK1 (Homo sapiens), P53350 | 360,000 tested, 2.8% active | Potency, µM, actives largely listed as inhibitors; note: series mostly up to about 57 µM; nearly all actives have a fitted effect of over 65% in size
Target sequence (P53350 whole entry, looked up, the tested form may be a part): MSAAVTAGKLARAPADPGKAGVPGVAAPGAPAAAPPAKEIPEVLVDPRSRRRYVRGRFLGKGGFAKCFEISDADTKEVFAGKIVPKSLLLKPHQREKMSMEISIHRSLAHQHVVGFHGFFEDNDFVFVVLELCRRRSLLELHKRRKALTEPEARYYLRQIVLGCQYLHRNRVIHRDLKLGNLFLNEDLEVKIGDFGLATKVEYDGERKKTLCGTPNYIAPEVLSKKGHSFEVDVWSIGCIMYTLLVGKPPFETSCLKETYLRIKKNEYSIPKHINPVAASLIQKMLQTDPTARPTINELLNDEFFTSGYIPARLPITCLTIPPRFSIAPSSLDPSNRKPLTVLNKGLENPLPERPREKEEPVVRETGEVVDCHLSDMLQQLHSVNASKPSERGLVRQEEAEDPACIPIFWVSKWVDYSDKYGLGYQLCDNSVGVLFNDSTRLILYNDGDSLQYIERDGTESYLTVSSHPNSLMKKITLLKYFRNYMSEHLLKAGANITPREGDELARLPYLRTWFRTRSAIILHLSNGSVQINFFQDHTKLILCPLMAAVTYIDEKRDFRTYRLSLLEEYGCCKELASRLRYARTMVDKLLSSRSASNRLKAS
G9a block: qHTS Assay for Inhibitors of Histone Lysine Methyltransferase G9a; Potency, µM (titrated, usually from 102 µM), actives largely listed as inhibitors; 350,000 tested, 8.8% active; Histone-lysine N-methyltransferase EHMT2 (Homo sapiens), Q96KQ7; G9a H3K9 monomethylation, AlphaScreen, 2 h; note: nearly all actives have a fitted effect of over 75% in size
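Compounds were preincubated with 20 nM G9a for 15 min, after which biotinylated H3K9 peptide (500 nM) and SAM (20 uM) started a 2 h room-temperature reaction. Monomethylated product was quantified by antibody-based AlphaScreen chemiluminescence.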
JMJD2A Tudor inh: qHTS Assay for Inhibitors of JMJD2A-Tudor Domain; AlphaScreen JMJD2A-Tudor / H3K4me3 peptide binding; Potency, µM (highest dose often 114 µM), usual class: inhibitors; 390,000 tested, 4.4% active; AID 504339, 2011; note: nearly all actives have a fitted effect of over 50% in size
HP1b chromo inh: HTS for Inhibitors of HP1-beta Chromodomain Interactions with Methylated Histone Tails; AlphaScreen HP1-beta / biotin-H3K9me3 peptide binding; Potency, µM (titrated, usually from 114 µM), hits mostly inhibitors; 390,000 tested, 0.56% active; AID 540317, 2011; note: nearly all actives have a fitted effect of over 70% in size
Target sequence (P83916 whole entry, looked up): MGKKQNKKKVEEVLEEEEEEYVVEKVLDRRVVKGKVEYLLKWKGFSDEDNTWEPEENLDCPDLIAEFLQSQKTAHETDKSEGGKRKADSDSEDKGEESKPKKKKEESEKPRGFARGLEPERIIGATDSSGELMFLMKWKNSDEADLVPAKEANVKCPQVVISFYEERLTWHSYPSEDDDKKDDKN
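HP1-beta protein (50 nM final) preincubated 30 min at room temperature with biotinylated H3(1-18)K9me3 peptide (50 nM) in PBS pH 7.4, 0.01% Tween-20, then compound added for 30 min. AlphaScreen streptavidin donor/nickel chelate acceptor beads (10 ug/mL final), 30 min dark, luminescence read.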
Each line names hits and unclear results; the compound was inactive in the other large screens; ! = not confirmed by another sample. Calls come from the whole dose curve; as a rule, active = well fitted curve in the direction sought with a large enough effect; inconclusive = small, poorly fitted or top-dose-only effect, or another doubt; inactive = no such curve, though single readings can be large; an effect the other way counts as inactive or inconclusive.

NC(=O)c1ccsc1NC(=O)c1ccc(S(=O)(=O)N2CCCc3ccccc32)cc1	BAZ2B block inconclusive, G9a block 50.1µM
Cc1cccc(C)c1NC(=S)NC(=O)c1ccc(Br)o1	VDR inh inconclusive, BAZ2B block inconclusive, PLK1 PBD block 6µM, G9a block 40µM
O=C(CCN1CCCC1Cc1ccccc1)c1ccc2c(c1)OCCO2 (stereo not given)	VDR inh 35µM, BAZ2B block inconclusive, PLK1 PBD block 21µM, G9a block 2.8µM, JMJD2A Tudor inh 89µM, HP1b chromo inh inconclusive
O=S(=O)(c1ccccc1)n1ccc2cccnc21	none
CCOCCOc1cccc(C(=O)NC(c2ccccc2)c2ccccc2)c1	none
Cc1ccc(-c2nc3ccccc3[nH]2)cc1NC(=O)COc1ccccc1[N+](=O)[O-]	none (no result: PLK1 PBD block)
CC1(C)Cc2ccccc2C(N/N=C/c2cccc(F)c2)=N1	PLK1 PBD block inconclusive, G9a block 40µM, JMJD2A Tudor inh inconclusive
COc1cc(/C=C/C(=O)OCC(=O)Nc2ccc(S(N)(=O)=O)cc2)ccc1O	PLK1 PBD block 13µM
O=C(COC(=O)C1(c2ccc(F)cc2)CCCC1)N1CCc2ccccc21	none
CCOc1ccc(NC(=O)/C(C#N)=C/c2ccc(N3CCCC3)c(C)c2)cc1	none
COc1cc(C2C3CN(C)CC=C3C(C#N)=C(N)C2(C#N)C#N)ccc1OC(C)C (stereo not given)	PLK1 PBD block inconclusive, G9a block inconclusive
CC1=NN(c2ccccc2)C(=O)/C1=C/N(C)C	BAZ2B block inconclusive (no result: G9a block)
c1ccc(-c2ccccc2OCCCN2CCCCC2)cc1	BAZ2B block inconclusive, G9a block 8.9µM, JMJD2A Tudor inh 7.9µM
Cc1ccc(NC(=O)CCn2nc(-c3ccccc3)c3ccccc3c2=O)c(C)c1	BAZ2B block inconclusive (no result: PLK1 PBD block)
N#Cc1ccc(C(=O)NC2=NCCS2)cc1	BAZ2B block inconclusive, G9a block 40µM
CCOc1ccc(CCNC(=O)C2CCN(c3nnc(-n4cccc4)s3)CC2)cc1	none
O=C(/C=C/c1ccc(O)cc1)c1ccc(O)cc1O	VDR inh 79µM!
CCCCN(C)C(=O)C1CCN(Cc2cccnc2)CC1	BAZ2B block 79µM, G9a block 14µM, JMJD2A Tudor inh 28µM, HP1b chromo inh inconclusive
CC1CCCN(S(=O)(=O)c2ccc(NC(=O)Cc3ccc(S(=O)(=O)N4CCOCC4)s3)cc2)C1 (stereo not given)	G9a block 4µM
CCOC(=O)C(C)(C)Sc1ncnc2nc[nH]c12	none
OCCNC(=S)Nc1ccc2c(c1)OCCO2	none (no result: G9a block)
CN(CC(=O)Nc1ccc(Cl)cc1)S(=O)(=O)c1cccc2cccnc12	G9a block 44.7µM
Cc1c(C(=O)Oc2cccc3cccnc23)cccc1[N+](=O)[O-]	BAZ2B block 14.1µM, G9a block inconclusive, JMJD2A Tudor inh 44.7µM, HP1b chromo inh inconclusive
COc1cccc(-c2csc3ncnc(Sc4nnnn4C)c23)c1	none (no result: BAZ2B block, PLK1 PBD block, G9a block)
Cc1cc(C)c(C)c(OCC(=O)Nc2ccc(S(=O)(=O)Nc3nc(C)cc(C)n3)cc2)c1	G9a block 14µM (no result: PLK1 PBD block)
COc1ccc(OCc2cc(C(=O)N(C)CCC3CCOCC3)no2)c(Cl)c1	VDR inh inconclusive, PLK1 PBD block 26.7µM, JMJD2A Tudor inh inconclusive
O=C(Nc1cccc(O)c1)c1ccccc1[N+](=O)[O-]	none
O=C(O)c1ccc(Cn2cnc3cccnc32)cc1	G9a block 40µM
Cc1ccc(S(=O)(=O)c2nnn3c2nc(NC2CCCCCC2)c2sccc23)cc1C	none (no result: PLK1 PBD block)
COc1cccc(CNC(=O)C(CCSC)NS(=O)(=O)c2ccc3c(c2)oc(=O)n3C)c1 (stereo not given)	none
CC1CCCN(CCOc2ccc3ccccc3c2Br)C1 (stereo not given)	BAZ2B block 22µM, G9a block inconclusive, JMJD2A Tudor inh inconclusive, HP1b chromo inh inconclusive
CN(C(=O)CSc1nnc(-c2ccccc2F)n1N)C1CCCCC1	none
Cc1ccc(C)c(N2CCN(C(=O)c3cc4c(=O)n(Cc5ccco5)ccc4nc3C)CC2)c1	BAZ2B block inconclusive, JMJD2A Tudor inh inconclusive (no result: PLK1 PBD block)
O=C(O)CC(NCc1ccco1)C(=O)OCCCl (stereo not given)	BAZ2B block inconclusive, G9a block 7.9µM, JMJD2A Tudor inh 28µM
CCOCCCNC(=O)C1CCCN(Cc2nc(-c3ccc(CC)cc3)oc2C)C1 (stereo not given)	none (no result: PLK1 PBD block)
O=[N+]([O-])c1ccccc1/C=C/C=N/n1c(-c2ccc(Cl)cc2)n[nH]c1=S	BAZ2B block inconclusive, PLK1 PBD block inconclusive, G9a block 6.3µM, JMJD2A Tudor inh inconclusive
Cc1c(NC(=O)c2ccc(Cl)nc2)cccc1-c1nc2cccnc2s1	none
COc1ccc(-c2noc(CC(=O)Nc3cc(OC)ccc3OC)n2)cc1	BAZ2B block inconclusive (no result: PLK1 PBD block)
CN1CCN(S(=O)(=O)c2cccc(C#N)c2)C(c2ccccc2)C1 (stereo not given)	G9a block 56µM
COc1ccc(N2CCN(c3nc(Cl)nc(Nc4ccc(F)cc4)n3)CC2)cc1	BAZ2B block inconclusive, G9a block 10µM
CCC(C)C(NC(N)=O)C(=O)Nc1ccc(C)c(Cl)c1 (stereo not given)	G9a block 8.9µM
O=C1c2ccccc2C(Nc2ccc3c(c2)OCCO3)N1c1ccc(Cl)cn1 (stereo not given)	BAZ2B block 40µM, G9a block 45µM, JMJD2A Tudor inh inconclusive, HP1b chromo inh inconclusive
CCOC(=O)c1c(-c2ccccc2)oc2ccc(OCc3ccccc3Br)cc12	none (no result: PLK1 PBD block)
CN(C)CCCN(C(=O)c1ccc(S(=O)(=O)N2CCCC2)cc1)c1nc2ccc(Br)cc2s1	BAZ2B block inconclusive, G9a block 50µM, JMJD2A Tudor inh inconclusive
Nc1nnnn1/N=C/c1ccc(F)cc1	none
CCN(CC(=O)Nc1cc(C)nn1-c1nc(C)cc(C)n1)Cc1ccccc1	none
COc1cccc(C2SCC(=O)N2c2ccc(Br)cc2)c1OC (stereo not given)	none
COC(=O)[C@@]12C[C@@H](CC(=O)N3CCCC3)C(=O)N(CCc3ccc(OC)c(OC)c3)C1=CCC(C)(C)C2	none (no result: VDR inh, BAZ2B block, G9a block, JMJD2A Tudor inh, HP1b chromo inh)
COc1ccccc1C(O)c1ncc(-c2cccc(C(F)(F)F)c2)[nH]1 (stereo not given)	none (no result: VDR inh, BAZ2B block, G9a block, JMJD2A Tudor inh, HP1b chromo inh)
O=C([O-])c1cc(-c2ccccc2)cc(-c2ccccc2)[n+]1Cc1ccccc1	none (no result: VDR inh, PLK1 PBD block, JMJD2A Tudor inh, HP1b chromo inh)
CC(=O)N1CCSc2ccc(S(=O)(=O)Nc3ccc(C)cc3)cc21	none
O=C(Nc1cccnc1)c1cc2c(ccc3ccccc32)o1	BAZ2B block 79µM, G9a block inconclusive, JMJD2A Tudor inh 56µM
COc1ccc(C(=O)C(=NN)c2ccccc2)cc1	none (no result: VDR inh, BAZ2B block, G9a block, JMJD2A Tudor inh, HP1b chromo inh)
